Measured values reported in PubChem BioAssay (NCATS).
Results filed as inconclusive are left out. A call without a number means that no potency is given here. Calls of active or inactive are those of the source. Calls follow the shape of the full dose curve.
Potency is read from the fitted curve at half-maximal effect.

Test: Validation screen for inhibitors of Lassa infection (AID 463096)
Conditions: Lassa virus infection, cell-based; series mostly up to 46.1 µM
In the case of CC(C)[N+](C)(CCOC(=O)C1c2ccccc2Oc2ccccc21)C(C)C, the Potency is reported as “inactive”. In the case of CC(C(=O)O)c1cccc(C(=O)c2ccccc2)c1 (configuration not stated), the Potency is reported as “inactive”. With CN(C)CC[C@@H](c1ccc(Br)cc1)c1ccccn1 the Potency was “inactive”. In the case of COc1ccccc1OCC(O)CN1CCN(CC(=O)Nc2c(C)cccc2C)CC1 (configuration not stated), the Potency is reported as “inactive”. In the case of COc1ccc([C@@H]2Sc3ccccc3N(CCN(C)C)C(=O)[C@@H]2OC(C)=O)cc1, the Potency is reported as 1410 nM (active). For O=C1CCc2cc(OCCCCc3nnnn3C3CCCCC3)ccc2N1, the Potency was “inactive”. For O=C(CCCN1CCC(O)(c2ccc(Cl)cc2)CC1)c1ccc(F)cc1, the Potency was “inactive”. With CC1(C)NC(=O)N(c2ccc([N+](=O)[O-])c(C(F)(F)F)c2)C1=O the Potency was “inactive”. For CN1CCN(C2=Nc3cc(Cl)ccc3Nc3ccccc32)CC1, the Potency was “inactive”. With Clc1ccc(C(c2ccccc2Cl)C(Cl)Cl)cc1 (configuration not stated) the Potency was “inactive”. In the case of CC(C)C(=O)Nc1ccc([N+](=O)[O-])c(C(F)(F)F)c1, the Potency is reported as “inactive”. In the case of CC(=O)Nc1nnc(S(N)(=O)=O)s1, the Potency is reported as “inactive”. With CC(C)(C)NC(=O)[C@H]1CC[C@H]2[C@@H]3CC[C@H]4NC(=O)C=C[C@]4(C)[C@H]3CC[C@]12C the Potency was “inactive”. For Cc1cnc(C(=O)NCCc2ccc(S(=O)(=O)NC(=O)NC3CCCCC3)cc2)cn1, the Potency was “inactive”. With CC(CN1c2ccccc2Sc2ccccc21)N(C)C (configuration not stated) the Potency was “inactive”. With CC(=O)CCCCn1c(=O)c2c(ncn2C)n(C)c1=O the Potency was “inactive”. For Nc1nnc(-c2cccc(Cl)c2Cl)c(N)n1, the Potency was “inactive”. For Cc1ccccc1C(OCCN(C)C)c1ccccc1 (configuration not stated), the Potency was “inactive”. For O=C1CCC(N2C(=O)c3ccccc3C2=O)C(=O)N1 (configuration not stated), the Potency was “inactive”. With CC(C)NCC(O)COc1cccc2[nH]ccc12 (configuration not stated) the Potency was “inactive”. In the case of Cn1cnc([N+](=O)[O-])c1Sc1ncnc2nc[nH]c12, the Potency is reported as “inactive”. In the case of CC(=O)N[C@@H](CS)C(=O)O, the Potency is reported as “inactive”. With CC(C)(C(=O)O)c1ccc(C(O)CCCN2CCC(C(O)(c3ccccc3)c3ccccc3)CC2)cc1 (configuration not stated) the Potency was “inactive”. For O=C1N=C(O)CN1/N=C/c1ccc(-c2ccc([N+](=O)[O-])cc2)o1, the Potency was “inactive”. In the case of NC(=O)NO, the Potency is reported as “inactive”. For Cc1oncc1C(=O)Nc1ccc(C(F)(F)F)cc1, the Potency was “inactive”. In the case of O=C(C1CCCCC1)N1CC(=O)N2CCc3ccccc3C2C1 (configuration not stated), the Potency is reported as “inactive”. With Cc1cn([C@H]2C=C[C@@H](CO)O2)c(=O)[nH]c1=O the Potency was “inactive”. With CCCN1C[C@H](CSC)C[C@@H]2c3cccc4[nH]cc(c34)C[C@H]21 the Potency was “inactive”. With C[C@](N)(Cc1ccc(O)c(O)c1)C(=O)O the Potency was “inactive”. For CC1=C(/C=C/C(C)=C/C=C/C(C)=C/C(=O)Nc2ccc(O)cc2)C(C)(C)CCC1, the Potency was “inactive”. For CN(C)c1nc(N(C)C)nc(N(C)C)n1, the Potency was “inactive”.
